Here are results for 24 compounds from PubChem BioAssay (Tox21).

Several values for one entry are separate records, joined by “and”; a condition that tells them apart may be missing. Identical values can stand only once. Inconclusive results are not listed. Where a structure was tested more than once in an assay, its records may differ in their call. Activity calls are given as the source filed them. Unless noted, calls come from the whole dose curve; as a rule, active = well fitted curve in the direction sought with a large enough effect in the repeat runs; inconclusive = weak or mixed curves; inactive = no such curve, though single readings can be large; an effect the other way counts as inactive or inconclusive.

A short description of assay [1]: qHTS assay to identify small molecule agonists of the hypoxia (HIF-1) signaling pathway - cell viability counter screen (AID 1224844; calls by dose curve; note: nearly all actives have a fitted effect of over 50% in size; note: potency is the fitted concentration of half-maximal effect). Put shortly: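 In this counter screen, HRE-bla ME-180 cell viability after 17 hrs of compound exposure at 37C was read by CellTiter-Glo luminescence, multiplexed with the beta-lactamase reporter measurement.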
A general note: In qHTS, concentration-response curves come from the screen itself.

A short description of assay [2]: qHTS assay to identify small molecule agonists of H2AX (AID 1224845; active = well fitted activation curve with a large enough effect in the signal ratio in the repeat runs, not every such curve was filed as active; the % refers to the signal ratio). The method in brief:
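Wild-type CHO-K1 cells plated overnight, then exposed 3 hr at 37C to compounds at 15 concentrations (0.76% DMSO). Lysed, then HTRF anti-pH2AX(S139)-cryptate/anti-H2AX-d2 detection after 24 hr at room temperature; emissions 665 and 620 nm.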

A short description of assay [3]: qHTS assay to identify small molecule agonists of the hypoxia (HIF-1) signaling pathway (AID 1224846; active = well fitted activation curve with a large enough effect in the signal ratio in the repeat runs, not every such curve was filed as active; the % refers to the signal ratio). The method in brief: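 ME-180 HRE-bla reporter cells; compounds in DMSO, 17 h at 37C; read-out beta-lactamase via CCF4-AM FRET.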
The nature of assay [4]: qHTS assay to identify small molecule agonists of H2AX - cell viability counter screen (AID 1224847; calls by dose curve; note: nearly all actives have a fitted effect of over 30% in size; note: potency is the fitted concentration of half-maximal effect). Put shortly: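 CHO-K1 cells plated overnight at 37C, then exposed 3 h at 37C to compounds at 15 concentrations (0.76% DMSO final). Viability by CellTiter-Glo luminescence after 30 min at room temperature.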
Assay [5] is described as follows: qHTS RealTime-Glo MT Cell Viability Assay in HepG2 cells - 24 hour (AID 1224867). Note: nearly all actives have a fitted effect of over 50% in size. Note: potency is the fitted concentration of half-maximal effect. Put shortly:
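HepG2 cells were seeded at 600 cells/well together with NanoLuc luciferase and a cell-permeant prosubstrate, preincubated 5 h at 37 C/5% CO2, then pin-dosed with compounds in DMSO. Nonlytic luminescence from viable cells was read at each time point.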

Assay [6] is described as follows: qHTS RealTime-Glo MT Cell Viability Assay in HEK293 cells - 32 hour (AID 1224868). Note: nearly all actives have a fitted effect of over 50% in size. Note: potency is the fitted concentration of half-maximal effect. The method in brief:
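HEK293 cells were seeded at 600 cells/well together with NanoLuc luciferase and cell-permeant prosubstrate, preincubated 5 h at 37 C/5% CO2, then given compound in DMSO by pintool. Luminescence from viable-cell prosubstrate reduction was read repeatedly over 40 h.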

The nature of assay [7]: A CellTox Green Cytotoxicity Assay to monitor cytotoxicity in HEK293 cells - 0 hour (AID 1224869). Note: nearly all actives have a fitted effect of over 50% in size. Note: potency is the fitted concentration of half-maximal effect. The method in brief:
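Real-time, in one plate: 600 HEK293 cells/well with dead-cell DNA dye, pinned compound after 5 h, 37 C incubation over 40 h; viable cells give no appreciable fluorescence.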

A short description of assay [8]: qHTS RealTime-Glo MT Cell Viability Assay in HepG2 cells - 40 hour (AID 1224870). Note: nearly all actives have a fitted effect of over 50% in size. Note: potency is the fitted concentration of half-maximal effect. Put shortly: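 HepG2 cells mixed with RealTime-Glo MT reagents (NanoLuc plus cell-permeant prosubstrate) were seeded at 600 cells/well, incubated 5 h at 37 C/5% CO2, then pinned with compounds in DMSO; nonlytic luminescence tracked viability during 40 h treatment.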
Assay [9] is described as follows: qHTS assay to identify small molecule antagonists of the estrogen related receptor (ERR) signaling pathway from Tox21 library (AID 1224848). Note: nearly all actives have a fitted effect of over 50% in size. Note: potency is the fitted concentration of half-maximal effect. The method in brief: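 Tox21 10K compounds in DMSO tested for ERR pathway antagonism in NTP's ERR cell line; 18 h, 37 C exposure; ONE-Glo luminescence.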
The nature of assay [10]: qHTS assay to identify small molecule agonists of the estrogen related receptor (ERR) signaling pathway from Tox21 library (AID 1224849; calls by dose curve; note: nearly all actives have a fitted effect of over 15% in size). Particulars: ERR reporter cell line, ONE-Glo luciferase, 18 h. Put shortly:
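Luciferase activity in ERR pathway reporter cells served as the agonist readout; exposure lasted 18 h at 37 C, with ONE-Glo detection after 30 min at room temperature.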
% is set by controls: 0 for no effect and ±100 for the full control effect.

Turning to `C=C(C)C1CC=C(C)CC1` (stereo unspecified), the Potency entry in assay [1], in assay [3], in [4], in [5], in assay [6] and in assay [7] was “inactive” in each case. For the same compound, the Potency result in assay [8] is “inactive”. In addition, in assay [2], the compound was classed as inactive.

As to `O=S(=O)(O)c1ccc(O)cc1`, the Potency result in assay [1], in [3], in assay [4], in assay [5], in [6] and in assay [7] was “inactive” throughout. Also, in assay [8], the Potency result was “inactive”. In addition, the call in assay [2] was inactive.

As for `Cc1cccc([N+](=O)[O-])c1C`, the Potency result in assay [1], in assay [3], in [4], in assay [5], in assay [6] and in [7] was “inactive” throughout. Besides, in assay [8], the Potency entry was “inactive”. Moreover, in assay [2], the compound was classed as inactive.

Regarding `O=C=Nc1ccc(Cc2ccc(N=C=O)cc2)cc1`, the Potency entry in assay [1], in assay [4], in assay [9], in assay [5], in [6] and in assay [7] was “inactive” throughout. Besides, in assay [2], the compound was called inactive. Besides, the results for the activity change, positive = activation in [10] (at 42.5 µM (top of the series)) and in assay [10] (at 92.4 µM (top of the series)) were 2.14% (inactive) and -19.6% (inactive), respectively.

As to `c1cc(-c2ccncc2)ccn1`, the Potency result in assay [1], in assay [3], in assay [4], in assay [5], in [6] and in assay [7] was “inactive” in each case. The Potency result in assay [8] was “inactive”. Also, the compound was classed as inactive in assay [2].

For `CCCCOCCOCCO`, the Potency result in assay [1], in [3], in [4], in assay [5], in [6] and in assay [7] was “inactive” in each case. Further, the Potency entry in assay [8] was “inactive”. In addition, the compound was called inactive in [2].

Regarding `O=C(c1ccccc1)c1ccccc1O`, the Potency result in assay [1], in assay [3], in assay [9], in [5], in assay [6] and in assay [7] was “inactive” each time. Moreover, the compound was called inactive in assay [2]. For the same compound, the activity change, positive = activation in assay [10] (at 92.4 µM (top of the series)) is -0.602% (inactive) and -1.04% (inactive).

For `O=P(O)(O)O`, the Potency entry in assay [1], in [3], in [4], in assay [5], in assay [6] and in assay [7] was “inactive” in each case. Also, the Potency entry in assay [8] is “inactive”. The outcome in [2] was inactive.

As for `CCCCC(CC)COC(=O)c1ccc(N(C)C)cc1` (stereo unspecified), the Potency result in [1], in assay [3], in [4], in assay [5], in [6] and in assay [7] was “inactive” in each case. The outcome in assay [2] was inactive.

With `Cn1cnc([N+](=O)[O-])c1Sc1ncnc2nc[nH]c12`, the Potency result in [1], in assay [4], in [9], in assay [5], in assay [7] and in [8] was “inactive” each time. The result in assay [2] was inactive. The activity change, positive = activation in [10] (at 42.5 µM (top of the series)) is 8.83% (inactive); in [10] (at 92.4 µM (top of the series)), 19.9% (active). In addition, the Potency in [6] is 19.4 µM (active).

Turning to `NNc1ccc(C(=O)O)cc1`, the Potency result in [1], in [3], in [4], in [5], in [6] and in assay [7] was “inactive” throughout. Further, the Potency result in [8] was “inactive”. In addition, the outcome in assay [2] was inactive.

Turning to `C[Si](C)(C)O[Si](C)(C)C`, the Potency entry in assay [1], in assay [3], in assay [4], in assay [5], in assay [6] and in assay [7] was “inactive” in each case. Also, the Potency result in [8] was “inactive”. Besides, the result in [2] was inactive.

`COc1ccccc1/C=C/C=O`: the Potency result in [1], in assay [3], in [4], in assay [5], in assay [7] and in assay [8] was “inactive” in each case. The result in assay [2] was inactive.

As for `CC(C)=CCCC(C)CCO` (stereo unspecified), the Potency result in [1], in assay [3], in [4], in assay [5], in [6] and in assay [7] was “inactive” in each case. Besides, in [8], the Potency entry is “inactive”. The result in assay [2] was inactive.

With `CCCCC/C=C/C=C/C=O`, the compound was classed as inactive in assay [2]. The Potency result in [3], in assay [4], in assay [5], in assay [6], in assay [7] and in assay [8] was “inactive” in each case. In [9], the Potency result is “inactive and 54.5 µM (active)”. Further, the activity change, positive = activation in [10] (at 92.4 µM (top of the series)) was -1.92% (inactive) and -41.4% (inactive).

With `COC(=O)C1=C(C)NC(C)=C(C(=O)OCCN(C)Cc2ccccc2)C1c1cccc([N+](=O)[O-])c1` (stereo unspecified), the Potency entry in [1] and in [7] was “inactive” throughout. For the same compound, the compound was classed as inactive in assay [2]. Also, the Potency in assay [4] is 44.7 µM (active) and 49.2 µM (active); in [5] it was 24.4 µM (active) and 10.7 µM (active); in [6] it was 21.7 µM (active) and 16.9 µM (active).

With `c1ccc2sc(SSN3CCOCC3)nc2c1`, the Potency is 54.8 µM (active) and 54.9 µM (active) in assay [1]; 54.9 µM (active) in assay [5]; 21.8 µM (active) and 43.6 µM (active) in assay [6]; “inactive and 54.9 µM (active)” in assay [8]. In addition, the Potency result in assay [9] and in [7] was “inactive” in each case. Also, the activity change, positive = activation in [10] (at 92.4 µM (top of the series)) was 4.82% (inactive) and -28.8% (inactive).

In the case of `O=C(/C=C/C=C/c1ccc2c(c1)OCO2)N1CCCCC1`, the Potency result in assay [1], in assay [4], in assay [9], in assay [5], in [7] and in assay [8] was “inactive” in each case. In addition, in [10] (at 92.4 µM (top of the series)), the activity change, positive = activation is 24.4% (active) and 12.9% (active). Besides, the Potency in assay [6] is 55.1 µM (active).

For `Brc1cc(Oc2cc(Br)c(Br)c(Br)c2Br)c(Br)c(Br)c1Br`, the Potency in [1] is 49.2 µM (active) and inactive. The Potency result in assay [3], in assay [4], in [5], in assay [6], in assay [7] and in [8] was “inactive” throughout.

On to `O=C1OC2(c3cc(Br)c(O)c(Br)c3Oc3c2cc(Br)c(O)c3Br)c2c(Cl)c(Cl)c(Cl)c(Cl)c21`, for which the Potency is 19.5 µM (active) and 29.7 µM (active) in assay [1]; 7.14 µM (active) in assay [4]; 43.7 µM (active) and 26.5 µM (active) in [7]. Besides, the Potency result in [3], in [9], in assay [5], in assay [6] and in assay [8] was “inactive” throughout. Further, the activity change, positive = activation is -3.67% (inactive) in assay [10] (at 42.5 µM (top of the series)) and -28% (inactive) in assay [10] (at 92.4 µM (top of the series)).

`CCCCc1oc2ccccc2c1C(=O)c1cc(I)c(OCCN(CC)CC)c(I)c1`: the Potency in assay [1] was 27.8 µM (active) and 21.3 µM (active); in assay [4], 80.7 µM (active) and 43.8 µM (active); in [9], 48.9 µM (active) and 29.8 µM (active); in assay [5], 39.2 µM (active) and 23.9 µM (active); in assay [6], 34.9 µM (active) and 23.9 µM (active). For the same compound, in assay [10] (at 42.5 µM (top of the series)), the activity change, positive = activation was -36% (inactive) and -39.6% (inactive). Further, the Potency entry in assay [7] was “inactive”.

Consider `CN1C(C(=O)Nc2ccccn2)=C(O)c2ccccc2S1(=O)=O`, for which the Potency result in [1], in assay [4], in assay [5], in assay [6], in assay [7] and in [8] was “inactive” in each case. Besides, the compound was called inactive in assay [2].

As for `Cc1ccc(C(=O)c2cc(O)c(O)c([N+](=O)[O-])c2)cc1`, the Potency entry in assay [1], in assay [3], in assay [4], in assay [5], in [6] and in [7] was “inactive” throughout. For the same compound, in [8], the Potency result is “inactive”. The Potency in [9] is 30.6 µM (active) and 26.6 µM (active). For the same compound, the results for the activity change, positive = activation in assay [10] (at 42.5 µM (top of the series)) and in assay [10] (at 92.4 µM (top of the series)) were -49.4% (inactive) and -70.9% (inactive), respectively.

As to `C#C[C@]1(O)CC[C@H]2[C@@H]3CCC4=Cc5oncc5C[C@]4(C)[C@H]3CC[C@@]21C`, the Potency entry in assay [1] and in assay [7] was “inactive” in each case. For the same compound, the result in [2] was inactive. Further, the Potency in [4] was 89.8 µM (active); in assay [9], 24.3 µM (active) and 23.7 µM (active). Further, the activity change, positive = activation in assay [10] (at 42.5 µM (top of the series)) is -54.8% (inactive); in assay [10] (at 92.4 µM (top of the series)) it was -70.8% (inactive).
